Assay results from the supplement of paper PMC10849652.
About 8,800 targets were measured; listed, in parts, are those with a hit and a random draw of the rest. About 0.5% of all pairs of compound and target were hits.

Tests used:
Assay in all cases: log2 fold change, soluble protein after heating vs DMSO (PISA); higher = thermal stabilisation; K562 lysate, 10 uM; active = over 0.2 and 3.5 SD of the protein, either way, in both replicates (recomputed)
[1] = compound: CC(=O)c1cnc2ccc(-c3cc(Cl)c(O)c(Cl)c3)nc2c1N[C@H]1CC[C@H](CN(C)C)CC1
Summary of the method: (§1)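 K562 pellets were dounce-homogenised in PBS pH 7.4 with 1 mM MgCl2, and the crude extract at 1 mg/mL protein was treated with 10 μM compound for 30 min. Aliquots were heated for 3 min across 48°C-58°C, pooled, and brought to 0.5% NP-40 at 4°C; soluble protein was the supernatant after 21,000xg for 90 min. Soluble protein was quantified by TMTpro 16plex LC-MS/MS with channel sums equalised, and reported as log2 fold change in thermal stability against DMSO controls, with values from duplicates.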

ralimetinib = compound: CC(C)(C)Cn1c(N)nc2ccc(-c3[nH]c(C(C)(C)C)nc3-c3ccc(F)cc3)nc21 [ralimetinib]
Summary of the method: as §1

[2] = compound: CC(C)(O)CC(=O)NCCn1ccc2ncnc(Nc3ccc(Oc4cccc(C(F)(F)F)c4)c(Cl)c3)c21
Summary of the method: as §1

[3] = compound: CC(C)C1=C2N=C(C=C(N2N=C1)NCC3=CC=CC=C3)NCCCCCCN
Summary of the method: as §1

[4] = compound: CC1=C(C(CC(=O)N1)C2=CC=C(C=C2)C(F)(F)F)C(=O)NC3=C(C=C4C(=C3)C=NN4)F
Summary of the method: as §1

[5] = compound: CC1=C(C2=C(C=C1)C(=O)C3=CC=CC=C3N2CCCN)C
Summary of the method: as §1

[6] = compound: CC1=C(C=C(C=C1)NC(=O)C2=CC(=CC=C2)C(C)(C)C#N)NC3=CC4=C(C=C3)N=CN(C4=O)C
Summary of the method: as §1

[7] = compound: CC1=C(C=C(C=C1)NC(=O)C2=CC(=CC=C2)N(C)C)NC(=O)C3=CC=C(C=C3)O
Summary of the method: as §1

[8] = compound: CC1=CC=C(C=C1)SC2=C3C=C(SC3=CN=C2)C(=O)N
Summary of the method: as §1

[9] = compound: CCCS(=O)(=O)Nc1ccc(F)c(C(=O)c2c[nH]c3ncc(Cl)cc23)c1F
Summary of the method: as §1

volasertib = compound: CC[C@@H]1C(=O)N(C)c2cnc(Nc3ccc(C(=O)N[C@H]4CC[C@H](N5CCN(CC6CC6)CC5)CC4)cc3OC)nc2N1C(C)C [volasertib]
Summary of the method: as §1

[10] = compound: CCn1c(C(=O)N(C2CC2)C2CC2)cc2c3c(ncn3C)c(Nc3cc(C)n(C)n3)nc21
Summary of the method: as §1

[11] = compound: CCn1cc(-c2ccnc3[nH]c(-c4cccc(CN(C)C)c4)cc23)c(-c2ccc(NC(=O)N(C)C)cc2)n1
Summary of the method: as §1

[12] = compound: CN1CCC(CNc2ccc3ncc(-c4cccc(OC(F)(F)F)c4)n3n2)CC1
Summary of the method: as §1

saracatinib = compound: CN1CCN(CCOc2cc(OC3CCOCC3)c3c(Nc4c(Cl)ccc5c4OCO5)ncnc3c2)CC1 [saracatinib]
Summary of the method: as §1

sotrastaurin = compound: CN1CCN(c2nc(C3=C(c4c[nH]c5ccccc45)C(=O)NC3=O)c3ccccc3n2)CC1 [sotrastaurin]
Summary of the method: as §1

ibrutinib = compound: C=CC(=O)N1CCC[C@@H](n2nc(-c3ccc(Oc4ccccc4)cc3)c3c(N)ncnc32)C1 [ibrutinib]
Summary of the method: as §1

vemurafenib = compound: CCCS(=O)(=O)Nc1ccc(F)c(C(=O)c2c[nH]c3ncc(-c4ccc(Cl)cc4)cc23)c1F [vemurafenib]
Summary of the method: as §1

barasertib = compound: CCN(CCCOc1ccc2c(Nc3cc(CC(=O)Nc4cccc(F)c4)[nH]n3)ncnc2c1)CCOP(=O)(O)O [barasertib]
Summary of the method: as §1

[13] = compound: CC[C@@H]1C(=O)N(C)c2cnc(Nc3ccc(C(=O)NC4CCN(C)CC4)cc3OC)nc2N1C1CCCC1
Summary of the method: as §1

Measured: log2 fold change

MED28 (UniProt Q9H204)
Chain of UniProt Q9H204 (Q9H204 whole entry, looked up): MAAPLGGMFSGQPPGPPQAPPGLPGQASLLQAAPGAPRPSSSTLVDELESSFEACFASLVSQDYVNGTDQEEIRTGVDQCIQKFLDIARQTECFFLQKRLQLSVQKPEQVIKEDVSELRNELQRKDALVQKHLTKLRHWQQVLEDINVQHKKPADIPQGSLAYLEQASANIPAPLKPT
inactive: [1] -0.067 | ralimetinib -0.032 | [2] -0.025 | [3] -0.002 | [4] -0.088 | [5] -0.039 | [6] 0.11 | [7] 0.021 | [8] 0.009 | [9] -0.004 | volasertib 0.096 | [10] 0.053 | [11] -0.063 | [12] 0.322 | saracatinib -0.032 | sotrastaurin -0.028

MAPK3 (UniProt H0YEX6)
inactive: [4] 0.029

KRI1 (UniProt Q8N9T8)
inactive: ibrutinib -0.023 | ralimetinib 0.047 | [2] -0.018 | [3] 0.043 | [4] 0.074 | [5] -0.069 | [6] 0.02 | [7] 0.046 | vemurafenib -0.079 | barasertib -0.03 | [13] 0.005 | [10] 0.021 | [11] -0.005 | [12] -0.014 | saracatinib 0 | sotrastaurin 0.008

LRP1 (UniProt Q07954)
inactive: [1] -0.017 | [6] 0.378 | [8] -0.049 | vemurafenib 0.15 | [9] -0.072 | [13] -0.163 | volasertib 0.004 | sotrastaurin -0.043

LY6E (UniProt Q16553)
Chain of UniProt Q16553 (Q16553 whole entry, looked up): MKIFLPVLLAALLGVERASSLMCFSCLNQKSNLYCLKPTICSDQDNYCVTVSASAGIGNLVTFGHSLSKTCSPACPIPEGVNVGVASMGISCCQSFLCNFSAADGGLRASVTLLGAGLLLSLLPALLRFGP
inactive: ibrutinib -0.032 | [1] 0.028 | [4] -0.027 | [8] -0.042 | vemurafenib 0.068 | [9] 0.026 | barasertib -0.02 | [13] -0.055 | volasertib 0.022 | [12] 0.533
active: [11] -1.86

MDM2 isoform 11 (UniProt Q00987)
Chain of UniProt Q00987 (Q00987 whole entry, looked up): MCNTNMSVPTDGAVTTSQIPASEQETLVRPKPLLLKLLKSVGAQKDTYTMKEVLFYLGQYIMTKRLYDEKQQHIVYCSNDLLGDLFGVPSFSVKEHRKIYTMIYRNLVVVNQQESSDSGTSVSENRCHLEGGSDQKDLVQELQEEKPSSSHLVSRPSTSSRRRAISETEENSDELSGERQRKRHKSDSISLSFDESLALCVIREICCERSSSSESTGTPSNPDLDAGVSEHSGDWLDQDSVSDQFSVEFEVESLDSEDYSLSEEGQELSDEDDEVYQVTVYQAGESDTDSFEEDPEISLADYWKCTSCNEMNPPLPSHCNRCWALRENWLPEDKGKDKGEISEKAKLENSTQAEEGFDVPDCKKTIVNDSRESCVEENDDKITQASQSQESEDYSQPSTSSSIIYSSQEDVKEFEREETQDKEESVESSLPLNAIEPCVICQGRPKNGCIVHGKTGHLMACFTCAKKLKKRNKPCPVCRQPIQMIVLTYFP
inactive: ibrutinib -0.071 | ralimetinib 0.038 | [2] -0.08 | [3] -0.006 | [6] -0.074 | [7] 0.076 | vemurafenib -0.035 | barasertib -0.238 | [10] -0.03 | [11] 0.024 | [12] -0.038 | sotrastaurin 0.053

MEX3A (UniProt A1L020)
Chain of UniProt A1L020 (A1L020 whole entry, looked up): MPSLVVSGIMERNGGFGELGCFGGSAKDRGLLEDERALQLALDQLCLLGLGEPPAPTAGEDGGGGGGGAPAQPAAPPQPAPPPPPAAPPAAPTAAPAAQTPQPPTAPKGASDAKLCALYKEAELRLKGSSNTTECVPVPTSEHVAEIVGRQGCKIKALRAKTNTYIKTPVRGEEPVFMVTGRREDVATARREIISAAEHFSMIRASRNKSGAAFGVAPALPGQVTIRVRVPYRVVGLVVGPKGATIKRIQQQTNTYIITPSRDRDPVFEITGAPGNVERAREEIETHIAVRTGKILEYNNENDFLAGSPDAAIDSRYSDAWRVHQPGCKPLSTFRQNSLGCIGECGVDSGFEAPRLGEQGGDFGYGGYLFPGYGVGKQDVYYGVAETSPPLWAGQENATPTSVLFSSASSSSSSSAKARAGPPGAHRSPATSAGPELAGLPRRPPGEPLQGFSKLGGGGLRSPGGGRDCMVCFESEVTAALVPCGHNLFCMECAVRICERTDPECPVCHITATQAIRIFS
inactive: ralimetinib -0.21 | [2] -0.123 | [4] -0.076 | [5] 0.003 | [7] -0.162 | vemurafenib -0.094 | [10] 0.191 | saracatinib 0.055

MRC2 (UniProt Q9UBG0)
Chain of UniProt Q9UBG0 (Q9UBG0 whole entry, looked up): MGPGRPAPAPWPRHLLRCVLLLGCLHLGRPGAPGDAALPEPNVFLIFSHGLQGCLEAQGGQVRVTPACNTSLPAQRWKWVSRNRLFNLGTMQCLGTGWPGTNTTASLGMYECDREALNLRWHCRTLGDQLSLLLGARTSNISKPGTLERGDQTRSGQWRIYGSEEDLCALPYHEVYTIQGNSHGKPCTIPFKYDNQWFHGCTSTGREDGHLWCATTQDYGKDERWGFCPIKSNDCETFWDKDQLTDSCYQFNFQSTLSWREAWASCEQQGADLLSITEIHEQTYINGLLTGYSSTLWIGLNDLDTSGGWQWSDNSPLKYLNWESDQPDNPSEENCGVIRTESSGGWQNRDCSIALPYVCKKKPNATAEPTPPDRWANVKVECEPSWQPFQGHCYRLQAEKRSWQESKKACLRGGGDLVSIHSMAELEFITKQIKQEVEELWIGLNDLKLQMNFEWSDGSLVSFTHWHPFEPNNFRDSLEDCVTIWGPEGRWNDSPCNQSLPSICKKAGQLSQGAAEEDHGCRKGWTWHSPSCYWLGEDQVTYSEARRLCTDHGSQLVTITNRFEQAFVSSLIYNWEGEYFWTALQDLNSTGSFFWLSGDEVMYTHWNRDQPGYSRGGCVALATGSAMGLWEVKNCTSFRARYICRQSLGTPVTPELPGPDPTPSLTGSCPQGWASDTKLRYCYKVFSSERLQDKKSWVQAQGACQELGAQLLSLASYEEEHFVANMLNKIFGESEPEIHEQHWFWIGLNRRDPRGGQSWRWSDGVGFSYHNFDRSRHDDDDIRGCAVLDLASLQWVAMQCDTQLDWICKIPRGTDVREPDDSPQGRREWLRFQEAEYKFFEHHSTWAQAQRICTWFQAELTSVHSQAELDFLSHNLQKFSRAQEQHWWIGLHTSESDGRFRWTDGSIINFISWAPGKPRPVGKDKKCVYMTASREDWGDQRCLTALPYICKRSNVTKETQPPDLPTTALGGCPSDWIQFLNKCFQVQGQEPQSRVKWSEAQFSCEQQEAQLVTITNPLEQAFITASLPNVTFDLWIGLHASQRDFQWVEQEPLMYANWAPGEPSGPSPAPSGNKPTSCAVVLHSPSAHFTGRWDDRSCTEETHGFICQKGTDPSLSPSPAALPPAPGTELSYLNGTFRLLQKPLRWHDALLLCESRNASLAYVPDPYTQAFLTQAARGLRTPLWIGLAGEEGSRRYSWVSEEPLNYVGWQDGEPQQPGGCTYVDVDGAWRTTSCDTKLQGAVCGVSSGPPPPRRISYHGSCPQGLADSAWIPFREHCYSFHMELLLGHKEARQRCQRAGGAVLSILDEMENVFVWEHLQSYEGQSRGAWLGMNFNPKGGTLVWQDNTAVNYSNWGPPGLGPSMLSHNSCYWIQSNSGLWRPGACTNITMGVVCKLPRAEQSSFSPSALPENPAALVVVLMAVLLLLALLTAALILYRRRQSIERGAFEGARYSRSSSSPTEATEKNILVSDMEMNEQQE
inactive: [3] -0.015 | [4] 0.002 | [5] 0.03 | [6] 0.133 | [13] 0.205 | [11] 0.053 | [12] 0.124 | saracatinib 0.301 | sotrastaurin -0.054

LGALS3BP (UniProt Q08380)
Chain of UniProt Q08380 (Q08380 whole entry, looked up): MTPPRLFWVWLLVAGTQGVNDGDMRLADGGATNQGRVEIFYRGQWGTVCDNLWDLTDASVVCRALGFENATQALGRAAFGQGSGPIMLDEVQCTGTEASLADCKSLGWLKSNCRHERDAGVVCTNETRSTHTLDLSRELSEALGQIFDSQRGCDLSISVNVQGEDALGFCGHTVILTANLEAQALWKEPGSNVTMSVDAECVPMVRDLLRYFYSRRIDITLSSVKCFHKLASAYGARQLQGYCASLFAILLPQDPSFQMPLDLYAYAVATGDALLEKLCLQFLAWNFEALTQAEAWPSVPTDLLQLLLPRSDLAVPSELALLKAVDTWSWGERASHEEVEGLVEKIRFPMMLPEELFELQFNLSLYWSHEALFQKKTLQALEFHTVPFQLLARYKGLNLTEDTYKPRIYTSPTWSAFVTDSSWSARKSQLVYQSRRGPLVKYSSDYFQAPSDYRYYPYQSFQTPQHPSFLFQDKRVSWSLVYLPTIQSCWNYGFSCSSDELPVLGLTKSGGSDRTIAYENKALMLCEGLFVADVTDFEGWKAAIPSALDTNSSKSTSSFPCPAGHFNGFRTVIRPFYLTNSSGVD
inactive: [1] 0.061 | [3] 0 | [4] 1.31 | [5] 0.453 | [6] -0.009 | [8] 0 | vemurafenib -0.196 | [9] 0.01 | [13] 0.036 | volasertib 0.044 | [11] 0.168 | [12] 0 | saracatinib 0.219 | sotrastaurin -0.067

KIF18B (UniProt Q86Y91)
Chain of UniProt Q86Y91 (Q86Y91 whole entry, looked up): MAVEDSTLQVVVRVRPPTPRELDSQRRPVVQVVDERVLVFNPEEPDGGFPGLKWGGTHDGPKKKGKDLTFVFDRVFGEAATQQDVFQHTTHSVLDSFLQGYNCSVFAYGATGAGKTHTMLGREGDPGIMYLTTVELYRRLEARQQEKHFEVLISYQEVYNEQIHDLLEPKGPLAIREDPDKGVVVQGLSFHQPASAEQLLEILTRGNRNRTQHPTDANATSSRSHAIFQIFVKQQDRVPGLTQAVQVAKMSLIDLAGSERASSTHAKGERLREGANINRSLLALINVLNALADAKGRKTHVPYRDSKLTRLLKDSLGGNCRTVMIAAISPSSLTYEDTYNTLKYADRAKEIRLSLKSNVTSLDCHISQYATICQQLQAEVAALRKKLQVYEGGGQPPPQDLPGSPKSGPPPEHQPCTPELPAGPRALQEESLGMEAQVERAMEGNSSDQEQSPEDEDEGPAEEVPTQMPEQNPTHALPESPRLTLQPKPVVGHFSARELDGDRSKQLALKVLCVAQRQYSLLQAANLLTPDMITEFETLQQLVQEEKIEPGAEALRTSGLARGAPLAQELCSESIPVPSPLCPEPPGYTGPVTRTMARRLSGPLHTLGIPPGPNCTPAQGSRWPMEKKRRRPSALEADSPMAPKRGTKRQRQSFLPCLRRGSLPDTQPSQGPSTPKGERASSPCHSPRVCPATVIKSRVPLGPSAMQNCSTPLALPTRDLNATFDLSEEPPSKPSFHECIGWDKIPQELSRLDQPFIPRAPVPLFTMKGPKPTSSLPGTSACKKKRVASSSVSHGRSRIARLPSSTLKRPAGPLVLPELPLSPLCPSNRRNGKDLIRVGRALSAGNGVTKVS
inactive: [1] -0.157 | [5] -0.022 | [6] 0 | [8] -0.121 | [9] 0.017 | [13] 0.221 | volasertib -0.046 | saracatinib 0.04 | sotrastaurin 0.106

MOCS3 (UniProt O95396)
Chain of UniProt O95396 (O95396 whole entry, looked up): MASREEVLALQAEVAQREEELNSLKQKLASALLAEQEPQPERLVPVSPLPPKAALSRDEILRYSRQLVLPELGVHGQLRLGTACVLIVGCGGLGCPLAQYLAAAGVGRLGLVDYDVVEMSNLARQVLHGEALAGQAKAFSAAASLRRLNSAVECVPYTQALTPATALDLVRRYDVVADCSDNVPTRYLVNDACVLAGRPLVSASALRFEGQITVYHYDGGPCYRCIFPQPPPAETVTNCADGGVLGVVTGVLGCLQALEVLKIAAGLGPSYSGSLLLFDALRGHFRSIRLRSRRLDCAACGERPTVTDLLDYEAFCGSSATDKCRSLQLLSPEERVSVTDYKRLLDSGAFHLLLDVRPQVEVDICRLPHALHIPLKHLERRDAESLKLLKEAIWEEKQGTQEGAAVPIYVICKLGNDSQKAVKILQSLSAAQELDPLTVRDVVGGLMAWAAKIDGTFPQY
inactive: ibrutinib 0.045 | ralimetinib -0.016 | [2] -0.014 | [3] -0.018 | [4] 0.056 | [5] -0.04 | [6] 0.079 | [7] 0.001 | vemurafenib -0.12 | barasertib -0.018 | [13] -0.038 | [10] 0.037 | [11] -0.273 | [12] 0.264 | saracatinib 0.06 | sotrastaurin 0.11
